Assay outcomes deposited in PubChem BioAssay by several laboratories.
M18AAP inhibitor = PfM18AAP enzyme inhibition. recombinant PfM18AAP, H-Glu-NHMec fluorogenic cleavage. inhibition, % at 7.35 µM. 1.2% of 290,000 active. AID 1822;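 active = inhibition above the campaign mean inhibition over all tested compounds plus 3 SD, cut at about 28% in these data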;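 note: 0% = plate median of test compound wells and 100% = 2 mM ZnCl2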
HDAC3 inh = human HDAC3 inhibition; 0.15% of 320,000 active; recombinant HDAC3, fluorogenic peptide/trypsin coupled, fluorescence; inhibition, % at 8.3 µM; in the data active = inhibition above about 26%, passing the limit was not always enough
Target sequence (O15379 whole entry, looked up): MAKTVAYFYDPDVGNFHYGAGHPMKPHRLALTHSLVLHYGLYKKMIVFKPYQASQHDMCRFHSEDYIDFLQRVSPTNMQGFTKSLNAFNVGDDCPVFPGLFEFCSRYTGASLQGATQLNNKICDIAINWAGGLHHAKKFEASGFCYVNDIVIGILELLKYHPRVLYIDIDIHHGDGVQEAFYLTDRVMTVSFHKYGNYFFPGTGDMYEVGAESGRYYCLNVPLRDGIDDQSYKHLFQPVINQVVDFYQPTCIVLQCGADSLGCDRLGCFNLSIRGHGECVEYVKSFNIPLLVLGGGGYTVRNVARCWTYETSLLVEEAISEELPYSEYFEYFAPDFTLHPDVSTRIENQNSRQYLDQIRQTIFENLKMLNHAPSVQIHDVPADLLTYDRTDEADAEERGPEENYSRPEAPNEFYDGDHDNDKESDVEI
PHOSPHO1 block = blocks human PHOSPHO1 phosphatase activity. 1.1% of 290,000 active. Q8TCT1. inhibition, % at 13.3 µM. recombinant PHOSPHO1, absorbance phosphatase assay; in the data active = inhibition above about 60%
p97 ATPase inh = human p97 ATPase inhibition | recombinant p97 ATPase, Kinase-Glo ATP luminescence, 3 h | 0.42% of 220,000 active | P55072 | inhibition, % at 8 µM; in the data active = inhibition above about 15%;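 note: 0% = DMSO vehicle and 100% = wells lacking enzyme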
G6PDH counter = L. mesenteroides G6PDH inhibition counter-screen. AID 1020. inhibition, % at 5 µM. 0.12% of 200,000 active. Purified L. mesenteroides G6PDH, diaphorase/resazurin coupled fluorescence, 45 min; in the data active = inhibition above about 50%
UBC9 SUMO inh = SUMOylation inhibition | inhibition, % at 35 µM | 0.36% of 290,000 active | HTRF SUMOylation assay, SAE1/SAE2 + UBC9, in vitro; in the data active = inhibition above about 50%, passing the limit was not always enough
Numbers without * were called inactive; / = no result given. An excerpt weighted towards active compounds, which were near 2.5% of everything screened.

SMILES	M18AAP inhibitor	HDAC3 inh	PHOSPHO1 block	p97 ATPase inh	G6PDH counter	UBC9 SUMO inh
COC(=O)C(Cc1ccccc1)NC(=O)c1cc(=O)[nH]c2ccccc12 (configuration not stated)	-8	2	-3	7	12	-4
CN(CC(=O)NCCc1ccccc1)S(=O)(=O)c1ccc(Br)s1	-7	2	31	/	/	-3
Cc1ccc(NC(=O)NNC(=O)C2CC(c3cccnc3)=NO2)cc1 (configuration not stated)	-5	-2	26	-1	14	-18
O=C(Nc1ccc(-c2nc3ccccc3[nH]2)cc1)c1cccc(N2C(=O)CCC2=O)c1	-7	0	-6	5	3	65*
Cc1cccc(CS(=O)(=O)c2nnc([C@H](Cc3ccccc3)NC(=O)OC(C)(C)C)o2)c1	-145	61*	18	-7	5	32
O=C1c2ccccc2C(=O)N1OS(=O)(=O)c1ccccc1	-8	44*	-2	5	4	0
CCN1CCN(c2nc(C)nc3c2sc(=S)n3C)CC1	34*	/	60*	-8	-22	13
CN1CCN(C(=O)CCCN2C(=O)/C(=C/c3ccc(Cl)cc3)SC2=S)CC1	/	3	/	/	/	/
Cc1[nH]n(C(C)(C)C)c(=O)c1Sc1ccccc1	2	-1	94*	5	6	11
COc1ccc(-c2nc3ccccc3nc2-c2ccc(OC)cc2)cc1	1	-3	/	/	/	8
O=C(/C=C/c1ccc(O)cc1)c1ccc(NC2=C(N3CCCCC3)C(=O)c3ccccc3C2=O)cc1	9	10	51	4	52*	48
Cc1ccsc1/C=N/n1c(-c2ccco2)n[nH]c1=S	14	8	62*	4	1	-6
CCOC(=O)NNc1ccc2nonc2c1[N+](=O)[O-]	21	9	37	21*	/	77*
Cc1[nH]c(=O)cc2ccccc12	-7	-7	94*	-2	10	-14
CC(=O)c1ccc(NC(=S)Nc2cccc3cnccc23)cc1	16	0	30	17*	/	98*
O=C(Oc1nsnc1N1CCOCC1)N(c1ccccc1)c1ccccc1	8	-5	18	-1	6	7
Nc1cccc2c(=O)c3ccccc3[nH]c12	29*	-1	-2	/	/	9
Fc1ccc(NC(=S)NN=C2CCCCCC2)cc1	10	1	100*	1	-6	10
COc1ccc(-c2nc(CS(=O)CC(=O)NC3CCCC3)c(C)o2)cc1 (configuration not stated)	0	-7	70*	/	/	13
CCN1CCN(C(=S)c2ccc(SC)cc2)CC1	31*	-5	40	0	1	17
O=C1CCCC2=C1C(c1ccc(O)c(O)c1)c1c(ccc3ncccc13)N2 (configuration not stated)	77*	1	32	10	17	10
O=c1cc(-c2cc3ccccc3o2)c2cc(O)ccc2o1	12	1	11	/	/	18
O=C(NNc1ccc([N+](=O)[O-])cc1)C1CC2CCCC(C1)C2=O (configuration not stated)	26	-5	32	-4	7	7
COc1ccccc1Nc1ncc(-c2cccs2)s1	7	-6	82*	2	2	26
COc1cc2cnc(-c3cccnc3)cc2cc1OC	/	-2	/	/	/	/
SMILES	M18AAP inhibitor	HDAC3 inh	PHOSPHO1 block	p97 ATPase inh	G6PDH counter	UBC9 SUMO inh
C[C@H](NC(=O)[C@@H]1Cc2ccccc2CN1C(=O)OC(C)(C)C)C(=O)NCc1ccco1	8	0	37	/	/	6
Cc1ccccc1N=Cc1cccc(O)c1O	30*	-3	-3	2	52*	58
Cc1sc2ncnc(N3CCC(C(=O)NNC(=O)COc4cccc(C(F)(F)F)c4)CC3)c2c1C	/	10	/	/	/	/
CC(=O)c1c(-c2ccc(C)cc2)nc2c3ccccc3ccn12	2	3	64*	-2	4	-8
CCOC(=O)c1ccc(N=c2ssnc2Cl)cc1	26	/	77*	-4	1	5
COc1cccc(Nc2nc(-c3sc(NC(=O)c4ccccc4)nc3C)cs2)c1	-5	-1	44	-5	4	21
COc1ccccc1Oc1c(C)oc2c(CN3CCN(C)CC3)c(O)ccc2c1=O	-2	-47	16	-1	6	52*
COc1ccc(-n2c(=S)[nH]c3cc(C(=O)N4CCN(c5ccccc5)CC4)ccc3c2=O)c(OC)c1	-3	5	24	/	/	10
CCOc1ccc(N2C(=O)CS/C2=C(\C(Cl)=C(Cl)Cl)[N+](=O)[O-])cc1	-4	-13	86*	-2	-3	28
CC(C)Cc1nnc(NC(=O)CCC(=O)N2CCCCC2)s1	3	1	8	/	/	14
CCc1cc(C(=O)N2CCN(S(=O)(=O)c3ccccc3F)CC2)sc1C	/	1	/	/	/	/
CCOC(=O)c1ccc2c(c1)nc(SCC(=O)c1cc3ccccc3o1)n2CC	6	-4	90*	4	6	17
O=C(Nc1nnc(-c2ccccc2F)s1)Nc1ccccc1F	5	-3	54	3	10	10
CCn1ccnc1CNC(=O)c1ccc2oc(C(C)C)nc2c1	-2	-4	-1	/	/	-2
Cc1cc(C)n2nc(SC(C)C(=O)NCc3ccco3)nc2n1 (configuration not stated)	-9	-5	64*	0	5	29
CN(Cc1c(C(=O)N2CCc3ccccc3C2)nc2ccc(Cl)cn12)C(C1CC1)C1CC1	4	2	32	-3	16	15
OCc1ccc(O)c2ncccc12	5	0	-53	4	53*	-51
S=c1[nH]nc(-c2ccccc2)n1C1C=CCCC1 (configuration not stated)	16	10	92*	6	-4	9
COc1cc(C(=S)N2CCOCC2)cc(OC)c1OC(=O)c1ccc(F)cc1	29*	10	-1	/	/	1
COc1cccc(-c2cc(C(=O)N3CCc4ccccc4C3)[nH]n2)c1	2	2	20	/	/	4
C/C(=N\NC(=O)c1cc(-c2ccco2)nc2ccccc12)c1cccnc1	-5	-7	23	2	6	60*
O=C(c1ccco1)N1CCN(C(=O)c2ccc(-c3ccc(Cl)cc3)o2)CC1	/	5	/	/	/	/
Cc1ccc(NC(=S)NNc2ncc(C(F)(F)F)cc2Cl)c(C)c1	28*	2	37	4	0	0
CC1(C)CC(NC(=S)Nc2ccc(S(N)(=O)=O)cc2)CC(C)(C)N1	2	5	-1	3	0	10
COC(=O)c1[nH]c2ccccc2c1CN1CCOCC1	3	-5	-3	/	/	9
COc1cccc(-n2ccnc2SCC(=O)NCc2ccccc2)c1	-5	-4	62*	-2	4	-8
CCn1c(SCC(=O)c2ccc3c(c2)OCCO3)nnc1-c1ccco1	-3	12	4	1	-32	14
